Assay results: PubChem BioAssay (Tox21)
Unmarked numbers belong to inactive results. Results filed as inconclusive are left out. Entries that show only a call come without a potency. Active and inactive are the calls of the source. Unless noted, calls come from the whole dose curve; as a rule, active = well fitted curve in the direction sought with a large enough effect in the repeat runs; inconclusive = weak or mixed curves; inactive = no such curve, though single readings can be large; an effect the other way counts as inactive or inconclusive.

Key:
[1] = qHTS assay to identify small molecule antagonists of the estrogen related receptor (ERR) signaling pathway from Tox21 library - cell viability counter screen (AID 1224834); note: nearly all actives have a fitted effect of over 30% in size
Method in brief: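 In this quantitative HTS format, ERR cells receive compounds in DMSO and are incubated for 17.5 h at 37 C. Live-cell protease activity is then detected with CellTiter-Fluor.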

[2] = biological target: Luciferin 4-monooxygenase (Photinus pyralis) (UniProt P08659); assay: qHTS assay to identify small molecule inhibitors of firefly luciferase (AID 1224835); note: nearly all actives have a fitted effect of over 25% in size; note: potency is the fitted concentration of half-maximal effect
Method in brief: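 Quantitative HTS format; KM concentrations of both substrates. Purified P. pyralis FLuc activity quantified from luminescence images.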

[3] = qHTS assay to identify small molecule agonists of the constitutive androstane receptor (CAR) signaling pathway - cell viability counter screen (AID 1224836); note: nearly all actives have a fitted effect of over 45% in size
Method in brief: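 Compound titrations (15 concentrations) went onto HepG2-CYP2B6-hCAR cells 4 h after seeding, alongside PK11195 at a final 0.75 uM; a 23 h, 37 C/5% CO2 incubation preceded CellTiter-Fluor viability measurement.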

[4] = qHTS assay to identify small molecule antagonists of the constitutive androstane receptor (CAR) signaling pathway - cell viability counter screen (AID 1224837); note: nearly all actives have a fitted effect of over 45% in size
Method in brief: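 In quantitative HTS format, compounds at 15 concentrations were applied to HepG2 cells double-transfected with hCAR and CYP2B6-2.2kb under 50 nM CITCO stimulation; live-cell protease activity was read after 23 hr via CellTiter-Fluor.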

[5] = biological target: Nuclear receptor subfamily 1 group I member 3 (Homo sapiens) (UniProt Q14994); assay: qHTS assay to identify small molecule antagonists of the constitutive androstane receptor (CAR) signaling pathway (AID 1224838); note: nearly all actives have a fitted effect of over 40% in size
Method in brief: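 CITCO-stimulated (50 nM final) HepG2 cells stably transfected with hCAR and CYP2B6-2.2kb luciferase were exposed to compounds at 15 concentrations for 24 h at 37 C/5% CO2. A luciferase reagent was added and luminescence recorded after 30 min.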

[6] = qHTS assay to identify small molecule antagonists of the estrogen related receptor signaling pathway with the pleiotropic PPARgamma coactivator (PGC) from Tox21 10K library - cell viability counter screen (AID 1224840; active = well fitted cell-killing curve with a large enough effect in the repeat runs, not every such curve was filed as active; note: nearly all actives have a fitted effect of over 40% in size)
Method in brief: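 Viability counter screen, PGC/ERR cells: 17.5 h compound exposure at 37 C, CellTiter-Fluor fluorescence endpoint.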

[7] = qHTS assay to identify small molecule antagonists of the estrogen related receptor signaling pathway with the pleiotropic PPARgamma coactivator (PGC) from Tox21 10K library (AID 1224841; call rule not given here; note: actives are mostly falling curves and most rising ones were filed inactive; nearly all actives have a fitted effect of over 50% in size)
Method in brief: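 In the PGC/ERR line, DMSO solutions of test chemicals are pin-delivered to 2,000 cells/well six hours after dispensing. Following eighteen hours' incubation, One-Glo reagent is added and luminescence recorded.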

[8] = qHTS assay to identify small molecule agonists of the estrogen related receptor signaling pathway with the pleiotropic PPARgamma coactivator (PGC) from Tox21 10K library (AID 1224842); note: nearly all actives have a fitted effect of over 15% in size
Method in brief: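 PGC/ERR reporter cells (NTP line) were seeded 2,000 per well, rested 6 h at 37 C/5% CO2, then pin-dosed with compounds in DMSO for 18 h at 37 C; luciferase read by One-Glo luminescence after 30 min at room temperature.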

[9] = biological target: Thyrotropin receptor (Homo sapiens) (UniProt P16473); assay: qHTS assay to identify small molecule agonists of the thyroid stimulating hormone receptor (TSHR) signaling pathway (AID 1224843; calls by dose curve; note: nearly all actives have a fitted effect of over 45% in size; note: potency is the fitted concentration of half-maximal effect)
Method in brief: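 Compounds are titrated over 15 concentrations, in triplicate, onto TSHR-HEK293 cells seeded at 800/well. Plates sit 30 min at room temperature before cAMP-d2 and anti-cAMP cryptate are added; signal is read after a further hour.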

[10] = qHTS assay to identify small molecule agonists of the hypoxia (HIF-1) signaling pathway - cell viability counter screen (AID 1224844; calls by dose curve; note: nearly all actives have a fitted effect of over 50% in size; note: potency is the fitted concentration of half-maximal effect)
Method in brief: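 Same wells as the HIF-1 reporter screen; ME-180 cells carrying HRE-bla, 17 hr treatment at 37C; CellTiter-Glo luminescence read after 30 min at room temperature.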

[11] = qHTS assay to identify small molecule agonists of H2AX (AID 1224845; active = well fitted activation curve with a large enough effect in the signal ratio in the repeat runs, not every such curve was filed as active; the % refers to the signal ratio)
Method in brief: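 Wild-type CHO-K1 cells plated overnight, then exposed 3 hr at 37C to compounds at 15 concentrations (0.76% DMSO). Lysed, then HTRF anti-pH2AX(S139)-cryptate/anti-H2AX-d2 detection after 24 hr at room temperature; emissions 665 and 620 nm.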

[12] = qHTS assay to identify small molecule agonists of the hypoxia (HIF-1) signaling pathway (AID 1224846; active = well fitted activation curve with a large enough effect in the signal ratio in the repeat runs, not every such curve was filed as active; the % refers to the signal ratio)
Method in brief: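 In ME-180 cells bearing an HRE-bla construct, 17 h treatment with DMSO-dissolved compounds at 37C was followed by CCF4-AM loading to quantify reporter induction.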

[13] = qHTS assay to identify small molecule agonists of H2AX - cell viability counter screen (AID 1224847; calls by dose curve; note: top concentration of the series differs between compounds; nearly all actives have a fitted effect of over 30% in size)
Method in brief: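 Read-out: CellTiter-Glo luminescence, 30 min RT. Cells: wild-type CHO-K1, 1000/well, 10% FBS, plated overnight at 37C. Treatment: 15 concentrations, 3 hr, 37C, 0.76% DMSO.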

[14] = qHTS assay to identify small molecule antagonists of the estrogen related receptor (ERR) signaling pathway from Tox21 library (AID 1224848); note: nearly all actives have a fitted effect of over 50% in size
Method in brief: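 First, 2,000 ERR cells per well were plated and held 6 h at 37 C/5% CO2. Next, compounds in DMSO were pinned in and left 18 h at 37 C. Finally, ONE-Glo was added and luminescence read after 30 min at room temperature.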

[15] = qHTS RealTime-Glo MT Cell Viability Assay in HepG2 cells - 24 hour (AID 1224867); note: nearly all actives have a fitted effect of over 50% in size
Method in brief: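 Cell number in HepG2 cultures estimated from NanoLuc luminescence generated by metabolic reduction of a prosubstrate by living cells. The homogeneous, nonlytic format allowed repeated reads at 0, 8, 16, 24, 32 and 40 h of compound exposure.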

[16] = qHTS RealTime-Glo MT Cell Viability Assay in HEK293 cells - 32 hour (AID 1224868)
Method in brief: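 Homogeneous bioluminescent viability format in HEK293 cells (600 cells/well). Following 5 h at 37 C/5% CO2, 23 nL compound was pintooled; the signal was measured repeatedly during 40 h incubation.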

[17] = A CellTox Green Cytotoxicity Assay to monitor cytotoxicity in HEK293 cells - 0 hour (AID 1224869); note: nearly all actives have a fitted effect of over 50% in size
Method in brief: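 Homogeneous no-lysis format: HEK293 cell suspension mixed with CellTox Green reagent, seeded, incubated 5 h at 37 C/5% CO2, then dosed by pintool with compound in DMSO.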

[18] = biological target: Nuclear receptor subfamily 1 group I member 3 (Homo sapiens) (UniProt Q14994); assay: qHTS assay to identify small molecule agonists of the constitutive androstane receptor (CAR) signaling pathway (AID 1224839); note: nearly all actives have a fitted effect of over 15% in size; note: potency is the fitted concentration of half-maximal effect;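 for activation: HepG2 cells stably carrying human CAR and a CYP2B6 luciferase reporter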
Method in brief: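 In this screen, CAR-driven CYP2B6 promoter activity is measured by luminescence in HepG2-CYP2B6-hCAR cells after 24 h with test compounds and 0.75 uM PK11195 (final concentration).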

[19] = qHTS assay to identify small molecule agonists of the estrogen related receptor (ERR) signaling pathway from Tox21 library (AID 1224849; calls by dose curve; note: nearly all actives have a fitted effect of over 15% in size); conditions: ERR reporter cell line, ONE-Glo luciferase, 18 h; at 92.4 µM (top of the series) unless noted
Method in brief: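 Reporter cells (ERR, NTP source) treated with Tox21 10K compounds 18 h, 37 C. Readout: ONE-Glo luminescence, 30 min RT.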

Thyrotropin receptor (Homo sapiens), sequence (P16473 whole entry, looked up): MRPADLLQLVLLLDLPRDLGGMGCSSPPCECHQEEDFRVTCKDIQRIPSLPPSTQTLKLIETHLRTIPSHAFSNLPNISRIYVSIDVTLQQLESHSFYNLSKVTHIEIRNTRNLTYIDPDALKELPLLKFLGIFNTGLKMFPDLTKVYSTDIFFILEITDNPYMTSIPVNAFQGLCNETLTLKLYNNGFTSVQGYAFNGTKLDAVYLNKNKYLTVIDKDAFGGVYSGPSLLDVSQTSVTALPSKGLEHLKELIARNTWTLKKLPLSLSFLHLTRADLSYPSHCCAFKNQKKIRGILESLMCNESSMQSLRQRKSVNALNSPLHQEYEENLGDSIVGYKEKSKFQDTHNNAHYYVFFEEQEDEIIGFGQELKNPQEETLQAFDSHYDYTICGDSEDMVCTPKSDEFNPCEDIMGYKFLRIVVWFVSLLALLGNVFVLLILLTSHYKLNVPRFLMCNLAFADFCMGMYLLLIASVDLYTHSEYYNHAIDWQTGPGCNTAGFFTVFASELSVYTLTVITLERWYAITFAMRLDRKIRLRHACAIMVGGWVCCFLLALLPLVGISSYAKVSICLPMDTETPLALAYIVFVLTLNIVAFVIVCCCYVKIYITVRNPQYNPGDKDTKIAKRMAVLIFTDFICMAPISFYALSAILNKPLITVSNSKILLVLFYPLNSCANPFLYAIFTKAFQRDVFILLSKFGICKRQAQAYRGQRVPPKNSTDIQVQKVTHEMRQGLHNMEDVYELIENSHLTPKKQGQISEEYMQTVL
Luciferin 4-monooxygenase (Photinus pyralis), sequence (P08659 whole entry, looked up): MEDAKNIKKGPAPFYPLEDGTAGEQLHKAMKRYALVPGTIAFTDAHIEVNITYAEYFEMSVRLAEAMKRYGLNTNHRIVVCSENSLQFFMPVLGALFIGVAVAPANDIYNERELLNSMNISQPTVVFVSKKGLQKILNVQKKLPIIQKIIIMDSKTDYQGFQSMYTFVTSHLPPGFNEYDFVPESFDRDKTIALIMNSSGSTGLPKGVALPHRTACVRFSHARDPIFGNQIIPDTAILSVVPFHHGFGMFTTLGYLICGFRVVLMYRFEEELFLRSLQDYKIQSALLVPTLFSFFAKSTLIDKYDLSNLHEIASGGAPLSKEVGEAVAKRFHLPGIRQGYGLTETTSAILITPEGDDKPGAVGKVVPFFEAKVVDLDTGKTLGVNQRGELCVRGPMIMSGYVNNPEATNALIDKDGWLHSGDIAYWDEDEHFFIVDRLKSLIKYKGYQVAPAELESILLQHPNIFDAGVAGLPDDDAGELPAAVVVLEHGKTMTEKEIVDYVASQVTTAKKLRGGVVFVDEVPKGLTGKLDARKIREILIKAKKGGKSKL
Nuclear receptor subfamily 1 group I member 3 (Homo sapiens), sequence (Q14994 whole entry, looked up): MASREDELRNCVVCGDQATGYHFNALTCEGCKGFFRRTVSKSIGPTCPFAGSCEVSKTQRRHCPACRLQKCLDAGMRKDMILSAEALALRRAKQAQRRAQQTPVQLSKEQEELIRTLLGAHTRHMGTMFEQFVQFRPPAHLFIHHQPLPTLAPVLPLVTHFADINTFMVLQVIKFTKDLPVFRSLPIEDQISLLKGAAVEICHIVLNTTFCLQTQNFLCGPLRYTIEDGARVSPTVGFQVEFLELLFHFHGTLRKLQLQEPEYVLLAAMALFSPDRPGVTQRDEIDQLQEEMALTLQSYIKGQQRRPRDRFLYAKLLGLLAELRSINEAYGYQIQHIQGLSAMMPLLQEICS

Row | Compound | Potency [1] | Potency [2] | Potency [3] | Potency [4] | Potency [5] | Potency [6] | Potency [7] | Potency [8] | Potency [9] | Potency [10] | Potency [11] | outcome [12] | Potency [13] | Potency [14] | outcome [15] | Potency [16] | Potency [17] | Potency [18] | activity change, positive = activation [19]
1 | Cc1cc(N)n(-c2ccccc2)n1 | inactive | inactive | inactive | inactive | inactive | inactive | inactive | inactive | inactive | inactive | inactive | inactive | inactive | inactive | inactive | inactive | inactive |  | 
2 | CC(=O)OCC(=O)[C@@]1(O)CC[C@H]2[C@@H]3CCC4=CC(=O)C=C[C@]4(C)[C@@]3(F)[C@@H](O)C[C@@]21C | inactive | inactive | inactive | inactive |  | inactive |  |  | inactive |  | inactive | inactive | inactive |  | inactive | inactive | inactive | inactive | 
3 | CC(CN=Cc1ccccc1O)N=Cc1ccccc1O (stereo not given) | inactive | inactive | inactive | inactive |  | inactive |  |  |  | inactive | inactive | inactive | inactive |  | inactive | inactive | inactive | inactive | 
4 | CC1=C(C)C(=O)C(C(CCCCCC(=O)O)c2ccccc2)=C(C)C1=O (stereo not given) | inactive | inactive | inactive | inactive |  | inactive |  |  |  | inactive | inactive | inactive | inactive |  | inactive | inactive | inactive |  | 
5 | [O-][n+]1ccc(Cl)cc1 | inactive | inactive | inactive | inactive |  | inactive |  |  |  | inactive | inactive | inactive | inactive |  | inactive | inactive | inactive | inactive | 
6 | Cc1ccc(Cl)c(OCC(O)CNC(C)(C)C)c1 (stereo not given) | inactive | inactive | inactive | inactive |  | inactive |  |  |  | inactive | inactive | inactive | inactive |  | inactive | inactive | inactive |  | 
7 | Cc1nc(C)c(C)nc1C | inactive | inactive | inactive | inactive |  |  | inactive | inactive | inactive |  | inactive | inactive | inactive |  | inactive | inactive | inactive | inactive | -0.837%
8 | C=CC(C)(O)CC/C=C(/C)CCC=C(C)C (stereo not given) | inactive | inactive | inactive | inactive |  | inactive |  |  |  | inactive | inactive | inactive | inactive |  | inactive | inactive | inactive |  | 
9 | N#C[C@@H]1CC(F)(F)CN1C(=O)CNC1CC2CCC(C1)N2c1ncccn1 (stereo not given in full) | inactive | inactive | inactive | inactive |  | inactive | inactive | inactive | inactive | inactive | inactive | inactive | inactive |  | inactive | inactive | inactive |  | -3.52%
10 | OCCc1ccncc1 | inactive | inactive | inactive | inactive |  | inactive | inactive | inactive | inactive | inactive | inactive | inactive | inactive |  | inactive | inactive | inactive |  | 1.06%
11 | O=C(OCCOCCOCCOC(=O)c1ccccc1)c1ccccc1 | inactive | inactive | inactive | inactive |  | inactive |  |  |  | inactive | inactive | inactive |  |  | inactive | inactive | inactive | inactive | 
12 | OCC(O)c1ccccc1 (stereo not given) | inactive | inactive | inactive | inactive |  | inactive |  |  | inactive | 38.9 µM (active) | inactive |  | inactive |  | inactive | inactive | inactive |  | 
13 | c1ccc(CN(Cc2ccccc2)Cc2ccccc2)cc1 | inactive | inactive | inactive | inactive |  |  |  |  | 17.2 µM (active) | inactive | inactive | inactive |  |  | inactive | inactive | inactive | inactive | 
14 | Clc1ccccc1-c1nc(-c2ccncc2)no1 | inactive | 2.75 µM (active) | inactive | inactive |  | inactive |  |  | inactive |  | inactive |  |  |  | inactive |  | inactive | 10.6 µM (active) | 
15 | CC(C)(O)C(=O)O | inactive | inactive | inactive | inactive |  | inactive |  |  |  | inactive | inactive | inactive | inactive |  | inactive | inactive | inactive | inactive | 
16 | CCCCCCCCCCCC(=O)OCC | inactive | inactive | inactive | inactive |  | inactive |  |  | inactive |  | inactive | inactive | inactive |  | inactive | inactive | inactive |  | 
17 | Cc1cc(C)n(CO)n1 | inactive | inactive | inactive | inactive |  | inactive |  |  | inactive | inactive | inactive | inactive | inactive |  | inactive | inactive | inactive |  | 
18 | CCOCCn1c(N2CCCN(C)CC2)nc2ccccc21 | inactive | inactive | inactive | inactive |  | inactive |  |  |  | inactive | inactive | inactive | inactive |  | inactive | inactive | inactive |  | 
19 | COc1cccc([C@H](O)C2CCN(CCc3ccc(F)cc3)CC2)c1OC | inactive | inactive | inactive | inactive |  | inactive |  |  | inactive | inactive | inactive | inactive | inactive |  | inactive |  | inactive |  | 
20 | CCCC(=O)OCCC(C)C | inactive | inactive | inactive | inactive |  | inactive |  |  | inactive | inactive | inactive | inactive | inactive |  | inactive | inactive | inactive |  | 
